The structures appear in SMILES notation. Several values for one entry are separate records, joined by “and”; a condition that tells them apart may be missing. Identical values can stand only once. Unmarked numbers belong to inactive results. Results filed as inconclusive are left out. Activity calls are given as the source filed them. Unless noted, the call rests on the fitted dose curve; in most records, active means well fitted curve in the direction sought with a large enough effect; inconclusive means small, poorly fitted or top-dose-only effect, or another doubt; inactive means no such curve, though single readings can be large; an effect the other way counts as inactive or inconclusive.

From PubChem BioAssay (NCATS) come the findings set out here.

A short description of assay [1]: Cellular Toxicity (caspase-3) SHSY5Y (AID 657). The procedure, abridged: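 SH-SY5Y human neuroblastoma cells, 1500/well, exposed to compound for 16 hours at 37 °C in complete medium. Caspase-3/7 activity read by Caspase-Glo luminescence after 1 hr at room temperature, normalized to DMSO and 10 uM staurosporine; AC50 from Hill fit.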
Assay [2] can be described thus: Cell Viability - LYMP2-001 (AID 921). Further: nearly all actives have a fitted effect of over 70% in size. Further: potency means the concentration at half of the fitted maximal effect. In a few lines: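 Human lymphoblastoid LYMP2-001 cells, 2500 per well, in complete medium, treated 24 h at 37 C. Viability from cellular ATP by CellTiter-Glo luminescence; AC50 from Hill-equation fits of qHTS concentration-response.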
Assay [3] is described as follows: Cell Viability - LYMP1-002 - Assay at 16 hr (AID 948). Further: potency means the concentration at half of the fitted maximal effect. In a few lines:
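LYMP1-002 human lymphoblastoid cells, 2500/well, were treated with compounds for 16 hr at 37 C in complete medium. Viability was read as intracellular ATP by CellTiter-Glo luminescence, and AC50 was derived from a Hill fit to concentration-response data.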

The nature of assay [4]: MultiTox-Fluor Cytotoxicity Assay - LYMP1-003 - Dead Cells (AID 961). Further: nearly all actives have a fitted effect of over 70% in size. Further: potency means the concentration at half of the fitted maximal effect. The procedure, abridged:
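LYMP1-003 lymphoblastoid, 2500 cells/well, 5 hr settle then 16 hr cpd at 37 C; MultiTox-Fluor reagent 60 min RT; Ex/Em 485/520 dead-cell signal; norm. DMSO = 0%, 15 uM tetraoctylammonium bromide = 100%; Hill AC50.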

Assay [5] is described as follows: Cell Viability - LYMP2-005 (AID 967). Further: potency means the concentration at half of the fitted maximal effect. The procedure, abridged: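 Human lymphoblastoid LYMP2-005 cells, 2,500 per well in complete medium, rested 5 h at 37C then compound-treated 24 h at 37C. Intracellular ATP read by CellTiter-Glo luminescence after 30 min at room temperature; AC50 from Hill-equation fits of concentration-response data.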
Assay [6] is described as follows: Cell Viability - LYMP2-009 (AID 968). Further: nearly all actives have a fitted effect of over 55% in size. Further: potency means the concentration at half of the fitted maximal effect.
Assay [7] is described as follows: Cell Viability - LYMP2-011 (AID 969). Further: nearly all actives have a fitted effect of over 60% in size. Further: potency means the concentration at half of the fitted maximal effect. The procedure, abridged:
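Human lymphoblastoid cells (2500/well) were plated in complete medium, preincubated 5 hr at 37 C, then exposed to compounds for 24 hr at 37 C. Intracellular ATP was read by CellTiter-Glo luminescence, and AC50 came from Hill-equation concentration-response fits.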

The nature of assay [8]: Cell Viability - LYMP2-017 (AID 972). Further: nearly all actives have a fitted effect of over 55% in size. Further: potency means the concentration at half of the fitted maximal effect. In a few lines:
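Human lymphoblastoid cells (2500/well) were seeded in complete medium, held 5 hr at 37 C, then exposed to compounds for 24 hr at 37 C. Intracellular ATP was read by CellTiter-Glo luminescence after 30 min at room temperature, with AC50 values from Hill-equation fits.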

Assay [9] in a line: Cell Viability - LYMP2-021 (AID 974).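 Further: compound exposure lasts 24 hours at 37 °C; nearly all actives have a fitted effect of over 55% in size.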 Further: potency means the concentration at half of the fitted maximal effect. The procedure, abridged: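 Human lymphoblastoid cells (2500/well) were preincubated 5 hr at 37 C, then exposed to compounds for 24 hr at 37 C in complete medium. Intracellular ATP was read by CellTiter-Glo luminescence; AC50 came from Hill-equation fits of concentration-response data.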
Assay [10] is described as follows: Cell Viability - LYMP2-023 (AID 975). Further: nearly all actives have a fitted effect of over 55% in size. Further: potency means the concentration at half of the fitted maximal effect. The procedure, abridged: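 Human lymphoblastoid cells (2500/well) were preincubated 5 hr at 37 C, then exposed to compounds for 24 hr at 37 C in complete medium. Cellular ATP was read by CellTiter-Glo luminescence, and AC50 came from Hill-equation fits.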
Assay [11] can be described thus: Cell Viability - LYMP2-025 (AID 976). Further: potency means the concentration at half of the fitted maximal effect. In a few lines:
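Human lymphoblastoid LYMP2-025 cells (2500/well) were pre-incubated 5 hr at 37 C, then treated with compounds for 24 hr at 37 C in complete medium. Viability was read as intracellular ATP by CellTiter-Glo luminescence; AC50 from Hill fits.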

Assay [12] in a line: Cell Viability - LYMP2-007 (AID 979).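 Further: cells exposed to compound for 24 h before reading; nearly all actives have a fitted effect of over 60% in size.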 Further: potency means the concentration at half of the fitted maximal effect. In a few lines: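 Human lymphoblastoid cells (2500/well) were plated in complete medium, incubated 5 hr at 37 C, then exposed to compounds for 24 hr at 37 C. Intracellular ATP was read by CellTiter-Glo luminescence after 30 min at room temperature; AC50 from Hill fits.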
Assay [13] can be described thus: Cell Viability - LYMP2-012 (AID 982). Further: potency means the concentration at half of the fitted maximal effect.
Assay [14] in a line: Cell Viability - LYMP1-002 - Assay at 40 hr (AID 994). Further: nearly all actives have a fitted effect of over 60% in size. Further: potency means the concentration at half of the fitted maximal effect. In a few lines: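 Human lymphoblastoid cells, 2500/well in complete medium, were preincubated 5 hr at 37 C, then exposed to compounds for 40 hr at 37 C. Intracellular ATP was read by CellTiter-Glo luminescence after 30 min at room temperature; AC50 from Hill-equation fits.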
The nature of assay [15]: qHTS assay for small molecule disruptors of the mitochondrial membrane potential - 5 hr assay (AID 651755; calls by dose curve; further: on the % scale 0 is the no-effect control and ±100 the full control effect; nearly all actives have a fitted effect of over 40% in size). The procedure, abridged:
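HepG2 cells, attached overnight at 37C, were exposed to compound or DMSO for 5 hr at 37C, 5% CO2. Mito-MPS dye was then added for 30 min, and fluorescence read at 490/535 nm (monomers) and 540/590 nm (aggregates).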

The nature of assay [16]: qHTS assay for environmental chemicals that activate the Aryl hydrocarbon Receptor (AhR) signaling pathway (AID 651777). Further: % of control where 0% means no effect; nearly all actives have a fitted effect of over 15% in size. The settings on record: 1A2-DRE human hepatoma cells, luciferase, 24 h; activation: stronger effect = higher value. In a few lines: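 AhR activation is scored as a rise in luciferase from a stable DRE–CYP1A2 promoter construct in human hepatoma cells. Treatment lasts 24 hr at 37 C; detection uses One-Glo after 30 min at room temperature.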

The nature of assay [17]: qHTS assay for small molecule agonists of the antioxidant response element (ARE) signaling pathway measured by Nrf2-dependant transcriptional activity (AID 720636; active means well fitted curve in the direction sought with a large enough effect in the repeat runs; an effect the other way counts as inactive or inconclusive; further: potency means the concentration at half of the fitted maximal effect;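 on activation: HepG2 cells with an ARE-driven luciferase reporter; % of control where 0% means no effect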). In a few lines: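 First, ARE-luc HepG2 cells attached for 6 hr at 37 C in 1% dialyzed FBS medium. Next, compound or DMSO was added and incubated 16 hr. Finally, ONE-Glo reagent was added and luminescence measured after 30 min.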
In general terms: In qHTS, concentration-response curves come from the screen itself.

A short description of assay [18]: Cell Viability - HUV-EC-C (AID 542). Further: nearly all actives have a fitted effect of over 35% in size. Further: potency means the concentration at half of the fitted maximal effect. In a few lines: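 HUV-EC-C normal human vascular endothelial cells, 1000 cells/well, pre-incubated 5 hr at 37 °C, then exposed to compounds for 40 hr at 37 °C in complete medium. Viability measured as intracellular ATP by CellTiter-Glo luminescence; AC50 from Hill fits.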
Assay [19] in a line: Cell Viability - LYMP1-003 - Assay at 40 hr (AID 964). Further: nearly all actives have a fitted effect of over 60% in size. Further: potency means the concentration at half of the fitted maximal effect. In a few lines:
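Human lymphoblastoid LYMP1-003 cells, 2500/well in complete medium, rested 5 hr at 37 C, then exposed to compounds for 40 hr at 37 C. Viability read as intracellular ATP by CellTiter-Glo luminescence; AC50 from Hill fits of concentration-response data.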

Assay [20] is described as follows: Cell Viability - LYMP1-002 - Assay at 24 hr (AID 993). Further: potency means the concentration at half of the fitted maximal effect. The procedure, abridged: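 Human lymphoblastoid LYMP1-002 cells, 2500/well in complete medium, were treated with compounds for 24 h at 37 C; intracellular ATP was read by CellTiter-Glo luminescence. AC50 values came from Hill-equation fits of qHTS concentration-response data.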

For the compound `O=C(CCl)c1ccccc1`, the Potency entry in assay [1], in assay [14], in [15] and in assay [17] was “inactive” in each case. Further, the Potency in [2] is 7.94 µM (active); in assay [3] it was 79.4 µM (active); in assay [4], 31.6 µM (active); in assay [5] it was 10 µM (active); in assay [6], 10 µM (active); in [7], 12.6 µM (active). The Potency in assay [8] is 10 µM (active); in assay [9], 10 µM (active); in assay [10], 12.6 µM (active); in [11], 12.6 µM (active); in [12], 10 µM (active); in [13] it was 10 µM (active). Besides, in assay [16], the activation was -0.199% and 2.38%.
On to `CCCCCCCCn1sccc1=O`, for which the Potency in [18] was 25.1 µM (active); in assay [2], 2 µM (active); in [3], 15.8 µM (active); in assay [4], 7.94 µM (active); in assay [19], 25.1 µM (active); in assay [5], 3.98 µM (active). The Potency in assay [6] is 5.01 µM (active); in assay [7], 6.31 µM (active); in assay [8], 3.98 µM (active); in assay [9] it was 3.98 µM (active); in assay [10], 6.31 µM (active); in [11], 6.31 µM (active). Further, the Potency in assay [12] was 2.51 µM (active); in [13], 3.98 µM (active); in assay [20] it was 12.6 µM (active); in assay [14] it was 15.8 µM (active). Moreover, the Potency result in assay [1] and in assay [15] was “inactive” throughout.
As to `N#CSCSC#N`, the Potency in assay [18] was 25.1 µM (active); in assay [2], 5.01 µM (active); in assay [3], 31.6 µM (active); in [4] it was 25.1 µM (active); in [19], 39.8 µM (active); in assay [5], 5.01 µM (active). In addition, the Potency in [6] is 5.01 µM (active); in assay [7] it was 6.31 µM (active); in assay [8], 5.01 µM (active); in assay [9], 5.01 µM (active); in assay [10] it was 6.31 µM (active); in assay [11] it was 10 µM (active). Also, the Potency is 6.31 µM (active) in assay [12], 5.01 µM (active) in [13], 12.6 µM (active) in [20] and 31.6 µM (active) in assay [14]. The Potency entry in assay [15] and in [17] was “inactive” in each case. Also, the activation in assay [16] is 3.48% and -14.5%.
For the compound `O=[N+]([O-])c1ccccc1Cl`, the activation in assay [16] was -0.478% and -0.511%. Moreover, the Potency result in [17] was “inactive”.
As for `C(=NC1CCCCC1)=NC1CCCCC1`, the Potency result in assay [18], in [1], in assay [3], in assay [4], in assay [19] and in assay [5] was “inactive” throughout. For the same compound, the Potency result in assay [20], in assay [14], in assay [15] and in assay [17] was “inactive” each time. Further, in [16], the activation was 2.78% and 1.69%.
Consider `Oc1c(Cl)cc(Cl)cc1Cl`, for which the activation in assay [16] was 0.15% and 1.58%.
On to `C#CCO`, for which the Potency result in assay [18], in [1], in [2], in [3], in [4] and in assay [19] was “inactive” throughout. The Potency entry in assay [5], in assay [6], in assay [7], in [8], in assay [9] and in assay [10] was “inactive” each time. Also, the Potency result in assay [11], in assay [12], in assay [13], in assay [20], in [14] and in assay [17] was “inactive” throughout. Besides, the activation in [16] was 1.07%.
Regarding `CC(=O)[O-].CC(=O)[O-].O.O.[Cd+2]`, the Potency entry in assay [18], in assay [1], in assay [3], in assay [8], in assay [10] and in [11] was “inactive” throughout. Further, the Potency entry in [20], in [14] and in assay [15] was “inactive” throughout. For the same compound, the Potency in assay [5] was 31.6 µM (active); in [9] it was 50.1 µM (active); in assay [12], 39.8 µM (active); in assay [17] it was 841 nM (active). Moreover, the activation in assay [16] was 1.94%.
